Assay [1] can be described thus: small molecules captured by biotinylated probe aFSTL3 – biochemical, small-molecule microarray, fluorescence 635/667, stem cell growth factor project, primary screen (AID 1064).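 Further: measures binding of the biotinylated anti-FSTL3 antibody to printed compounds.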 To be noted: higher = more signal.
Assay [2] in a line: binders from COS7 lysate, DM2A8 probe, primary screen, torsin A project, cell lysate, small-molecule microarray, fluorescence 635/667 (AID 1065). The conditions noted are these: higher = more signal, COS7 lysate expressing mutant human TOR1A.
A short description of assay [3]: small molecules captured by biotinylated probe aFGF2 – biochemical, small-molecule microarray, fluorescence 635/667, stem cell growth factor project, primary screen (AID 1067).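 Further: measures binding of biotinylated aFGF2 protein to printed compounds on slides; z-score merges feature fluorescence and signal-to-noise across triplicate slides.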 To be noted: higher = more signal.
Assay [4] in a line: small molecules captured by biotinylated probe aFGF10 – biochemical, small-molecule microarray, fluorescence 635/667, stem cell growth factor project, primary screen (AID 1071).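 Further: score merges 667 nm spot intensity and signal to noise from triplicate slides.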 To be noted: higher = more signal.
Assay [5] addresses Neurogenic locus notch homolog protein 2 (Homo sapiens) (UniProt Q04721). Description: small molecules binding Notch2 protein – biochemical, small-molecule microarray, 635 nm fluorescence, stem cell growth factors, primary screen (AID 1073). To be noted: higher = more signal.
Assay [6] addresses Pro-neuregulin-1, membrane-bound isoform (Homo sapiens) (UniProt Q02297). Description: small molecules binding neuregulin-1 protein – biochemical, small-molecule microarray, fluorescence 635/667, psychiatric disease protein project, primary screen (AID 1075).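 Further: score combines 667 nm spot fluorescence with signal to noise.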 The conditions noted are these: NRG1 binding, 635 nm fluorescence, higher = more signal.
The test system of assay [7] is Neuregulin-1 EGF-like domain. Description: small molecules binding NRG1 EGF domain – biochemical, small-molecule microarray, 635 nm fluorescence, primary screen (AID 1081).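 Further: binding of the protein to compounds printed on small-molecule microarray slides.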 To be noted: higher = more signal.
A short description of assay [8]: FRG1 expression reporter modulators in myotubes – cell-based, C2C12 myotubes, firefly/Renilla luciferase, luminescence, FRG1 inhibition for FSHD, primary screen (AID 1084). To be noted: FRG1 promoter luciferase, higher = more signal, called active from +8 up or from −8 down.
Assay [9] is described as follows: small molecules captured by biotinylated probe aFST – biochemical, small-molecule microarray, fluorescence 635/667, stem cell growth factor project, primary screen (AID 1086).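 Further: score merges 667 nm fluorescence with signal-to-noise of each printed compound spot.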 The conditions noted are these: higher = more signal.
Assay [10] in a line: binders of probe aHhip on microarray, primary screen, stem cell growth factor project, biochemical, small-molecule microarray, fluorescence 635/667 (AID 1087).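 Further: score merges spot fluorescence at 667nm with spot signal to noise ratio.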 The conditions noted are these: higher = more signal.
Assay [11] deals with PRMT1 (protein arginine N-methyltransferase 1). Briefly: small molecules binding arginine methyltransferase PRMT1 – biochemical, small-molecule microarray, 635 nm fluorescence, primary screen (AID 1088).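 Further: binding of Prmt1 protein to compounds spotted on small-molecule microarray slides.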 The conditions noted are these: higher = more signal.
Assay [12] can be described thus: growth effects on S. cerevisiae YJM789 – YJM789 clinical isolate, OD600, 24 h, basal, primary screen (AID 1089).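 Further: growth of clinical yeast isolate S. cerevisiae YJM 789 seeded 1000 cells per well; test concentration not given here.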 To be noted: higher = more signal, called active from +8 up or from −8 down.
A short description of assay [13]: S. pombe growth modifiers, basal conditions – strain 972, OD600, 24 h, no modulator, primary screen (AID 1090).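 Further: basal condition with compound alone and no growth modifier present; test concentration not given here.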 The conditions noted are these: S. pombe 972 growth, higher = more signal, called active from +8 up or from −8 down.
Assay [14] can be described thus: budding yeast growth modifiers under rapamycin – strain BY4716, OD600, 96 h, primary screen (AID 1091). Further: test concentration not given here. The conditions noted are these: S. cerevisiae BY4716 + rapamycin, higher = more signal, called active from +8 up or from −8 down.
The target of assay [15] is Torsin-1A-interacting protein 2 (Homo sapiens) (UniProt Q8NFQ8). Briefly: small molecules binding lysate-expressed LULL1 – cell lysate, human LULL1 lysate, 635/667 nm fluorescence, primary screen (AID 1092).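 Further: probe is lysate of COS7 cells overexpressing human LULL1; score merges per-feature 667 nm fluorescence with signal-to-noise.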 The conditions noted are these: small-molecule microarray, hLULL1 lysate binding, 635 nm fluorescence; higher = more signal.
Torsin-1A-interacting protein 2 (Homo sapiens), sequence (Q8NFQ8 whole entry, looked up): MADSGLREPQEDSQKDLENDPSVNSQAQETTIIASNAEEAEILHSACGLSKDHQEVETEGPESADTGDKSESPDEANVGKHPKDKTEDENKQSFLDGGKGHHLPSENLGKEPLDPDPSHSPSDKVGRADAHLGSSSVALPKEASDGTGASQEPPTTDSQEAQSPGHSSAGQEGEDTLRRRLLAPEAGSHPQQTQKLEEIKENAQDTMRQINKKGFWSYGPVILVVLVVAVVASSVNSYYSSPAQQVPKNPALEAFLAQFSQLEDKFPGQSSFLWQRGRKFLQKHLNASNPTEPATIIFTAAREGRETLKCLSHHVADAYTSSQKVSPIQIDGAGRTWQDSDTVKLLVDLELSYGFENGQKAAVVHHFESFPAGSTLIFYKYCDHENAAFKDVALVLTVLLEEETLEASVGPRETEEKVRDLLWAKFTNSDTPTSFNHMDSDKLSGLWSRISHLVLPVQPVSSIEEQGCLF
The nature of assay [16]: optical density change of DRC41 E. coli – strain DRC41, OD650, 24 h, E. coli filamentation project, primary screen (AID 1093).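 Further: MC1000 strain lacking acrAB efflux and sulA so SOS filamentation is blocked; test concentration not given here.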 The conditions noted are these: E. coli DRC41 growth, higher = more signal, called active from +8 up or from −8 down.
Assay [17] is described as follows: probe aLefty2 binding to arrayed compounds – biochemical, biotinylated probe, 635/667 nm fluorescence, primary screen (AID 1094).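 Further: score merges spot fluorescence near 667 nm with spot signal-to-noise ratio.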 The conditions noted are these: small-molecule microarray, higher = more signal.
Assay [18] has as its system Noggin (protein binding on small-molecule microarray). Briefly: small molecules binding Noggin protein – biochemical, 635/667 nm fluorescence, primary screen (AID 1095).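 Further: score merges 667 nm feature fluorescence with signal to noise over triplicate slides.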 The conditions noted are these: 635 nm fluorescence, higher = more signal.
Assay [19] deals with Neurogenic locus notch homolog protein 3 (Homo sapiens) (UniProt Q9UM47). Briefly: small molecules binding NOTCH3 protein – biochemical, 635/667 nm fluorescence, primary screen (AID 1096). The conditions noted are these: small-molecule microarray, 635 nm fluorescence, higher = more signal.
The nature of assay [20]: probe aEGFR binding to arrayed compounds – biochemical, biotinylated probe, 635/667 nm fluorescence, primary screen (AID 1097).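 Further: probe is a biotinylated anti-EGFR antibody binding compounds printed on slides; score combines fluorescence near 667 nm and signal to noise of each spot.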 To be noted: small-molecule microarray, higher = more signal.

SMILES strings stand for the structures. Activity calls are given as the source filed them.

Neurogenic locus notch homolog protein 2 (Homo sapiens), sequence (Q04721 whole entry, looked up, canonical isoform): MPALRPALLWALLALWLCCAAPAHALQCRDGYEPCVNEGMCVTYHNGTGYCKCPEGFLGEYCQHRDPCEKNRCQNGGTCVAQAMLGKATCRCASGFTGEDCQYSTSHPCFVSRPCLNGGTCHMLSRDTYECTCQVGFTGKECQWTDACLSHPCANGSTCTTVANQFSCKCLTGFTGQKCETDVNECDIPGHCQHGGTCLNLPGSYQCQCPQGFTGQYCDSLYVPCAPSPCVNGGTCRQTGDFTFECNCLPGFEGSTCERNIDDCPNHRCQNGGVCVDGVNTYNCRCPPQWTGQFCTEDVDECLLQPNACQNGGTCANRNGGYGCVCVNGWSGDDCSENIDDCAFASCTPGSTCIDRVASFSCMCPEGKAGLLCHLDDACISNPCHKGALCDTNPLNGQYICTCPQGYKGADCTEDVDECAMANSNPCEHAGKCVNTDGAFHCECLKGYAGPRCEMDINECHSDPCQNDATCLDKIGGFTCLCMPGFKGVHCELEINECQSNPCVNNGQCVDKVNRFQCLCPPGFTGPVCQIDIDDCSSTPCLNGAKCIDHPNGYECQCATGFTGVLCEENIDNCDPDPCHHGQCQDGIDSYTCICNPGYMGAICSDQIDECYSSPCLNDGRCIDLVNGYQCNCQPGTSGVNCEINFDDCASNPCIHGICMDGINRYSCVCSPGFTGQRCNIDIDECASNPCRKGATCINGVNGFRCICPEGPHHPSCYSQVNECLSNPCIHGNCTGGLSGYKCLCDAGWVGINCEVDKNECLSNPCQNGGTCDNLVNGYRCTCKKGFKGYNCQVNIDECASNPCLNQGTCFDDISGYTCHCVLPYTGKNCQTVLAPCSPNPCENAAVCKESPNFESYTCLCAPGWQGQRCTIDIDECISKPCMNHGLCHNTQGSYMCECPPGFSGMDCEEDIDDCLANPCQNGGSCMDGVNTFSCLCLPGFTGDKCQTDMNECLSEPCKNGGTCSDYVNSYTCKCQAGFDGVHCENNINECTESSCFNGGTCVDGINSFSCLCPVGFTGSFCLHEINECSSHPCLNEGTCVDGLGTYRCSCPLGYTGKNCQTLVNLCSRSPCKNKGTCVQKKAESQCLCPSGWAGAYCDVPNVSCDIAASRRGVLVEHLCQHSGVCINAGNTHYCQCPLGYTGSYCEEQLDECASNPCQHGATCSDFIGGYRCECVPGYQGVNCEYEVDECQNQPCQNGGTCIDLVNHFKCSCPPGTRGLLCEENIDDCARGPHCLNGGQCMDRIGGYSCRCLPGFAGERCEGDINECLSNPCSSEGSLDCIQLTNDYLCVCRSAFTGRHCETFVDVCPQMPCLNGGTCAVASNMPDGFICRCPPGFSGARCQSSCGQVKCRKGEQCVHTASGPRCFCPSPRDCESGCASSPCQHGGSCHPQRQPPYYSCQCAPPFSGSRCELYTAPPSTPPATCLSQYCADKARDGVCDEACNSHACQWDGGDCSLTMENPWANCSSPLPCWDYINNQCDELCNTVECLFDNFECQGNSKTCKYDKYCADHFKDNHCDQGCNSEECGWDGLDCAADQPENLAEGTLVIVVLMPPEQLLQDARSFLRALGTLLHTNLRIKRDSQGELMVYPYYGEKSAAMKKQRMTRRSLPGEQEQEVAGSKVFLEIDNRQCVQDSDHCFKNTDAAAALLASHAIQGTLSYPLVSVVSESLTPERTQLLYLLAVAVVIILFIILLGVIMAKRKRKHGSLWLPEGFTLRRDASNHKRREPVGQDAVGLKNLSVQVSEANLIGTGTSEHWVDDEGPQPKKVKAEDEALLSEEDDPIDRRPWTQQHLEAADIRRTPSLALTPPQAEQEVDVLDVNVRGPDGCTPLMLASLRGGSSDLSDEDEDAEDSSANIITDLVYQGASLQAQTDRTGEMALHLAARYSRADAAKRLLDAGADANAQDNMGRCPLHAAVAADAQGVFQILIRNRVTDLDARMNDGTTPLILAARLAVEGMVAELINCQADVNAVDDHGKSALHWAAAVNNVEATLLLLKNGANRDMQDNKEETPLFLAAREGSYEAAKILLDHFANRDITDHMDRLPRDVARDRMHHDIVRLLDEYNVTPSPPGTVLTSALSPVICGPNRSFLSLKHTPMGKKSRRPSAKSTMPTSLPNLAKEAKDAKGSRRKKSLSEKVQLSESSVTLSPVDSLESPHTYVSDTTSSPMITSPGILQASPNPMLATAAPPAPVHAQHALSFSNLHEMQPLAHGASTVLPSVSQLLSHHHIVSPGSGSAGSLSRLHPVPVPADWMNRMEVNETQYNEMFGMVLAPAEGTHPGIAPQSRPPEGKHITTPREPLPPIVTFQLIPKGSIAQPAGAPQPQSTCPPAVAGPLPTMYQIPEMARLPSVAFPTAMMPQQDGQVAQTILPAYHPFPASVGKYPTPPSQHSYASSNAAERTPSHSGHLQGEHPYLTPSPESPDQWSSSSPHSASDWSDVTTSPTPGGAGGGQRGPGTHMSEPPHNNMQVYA
Pro-neuregulin-1, membrane-bound isoform (Homo sapiens), sequence (Q02297 whole entry, looked up, the tested form may be a part, canonical isoform): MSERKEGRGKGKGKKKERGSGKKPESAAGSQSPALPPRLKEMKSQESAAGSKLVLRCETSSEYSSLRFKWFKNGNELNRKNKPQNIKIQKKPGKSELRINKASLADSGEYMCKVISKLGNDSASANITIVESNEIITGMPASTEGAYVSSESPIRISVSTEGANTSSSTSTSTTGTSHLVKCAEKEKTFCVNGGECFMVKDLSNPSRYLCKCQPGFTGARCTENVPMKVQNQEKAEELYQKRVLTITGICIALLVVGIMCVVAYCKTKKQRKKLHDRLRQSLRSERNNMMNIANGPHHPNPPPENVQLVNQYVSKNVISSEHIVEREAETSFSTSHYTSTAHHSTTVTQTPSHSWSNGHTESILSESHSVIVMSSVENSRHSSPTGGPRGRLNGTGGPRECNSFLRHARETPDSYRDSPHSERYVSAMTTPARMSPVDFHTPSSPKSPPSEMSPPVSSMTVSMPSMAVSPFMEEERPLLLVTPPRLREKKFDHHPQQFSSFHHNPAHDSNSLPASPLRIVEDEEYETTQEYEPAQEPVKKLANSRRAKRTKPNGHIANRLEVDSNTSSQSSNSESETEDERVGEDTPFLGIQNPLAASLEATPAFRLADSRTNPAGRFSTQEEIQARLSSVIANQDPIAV

For `COC(=O)[C@@]1(Cc2ccc(OC)cc2)[C@H]2c3cc(C(=O)N4CCCC4)n(Cc4ccc(O)c(OC)c4)c3C[C@H]2CN1C(=O)c1ccccc1`, the composite z-score in assay [1] came to 1.41; in assay [2] it was 1.14; in assay [3], 0.694; in assay [4] it was 0.777; in [5] it was 1.1; in assay [6] it was 1.83. For the same compound, the composite z-score in assay [7] is 1.1; in assay [9], 2.28; in assay [10], 2.44; in assay [11], -0.356; in assay [15], 3.39; in [17] it was 0.531. The composite z-score was -0.194 in [18], 0.6 in [19] and 0.805 in assay [20]. The z-score in assay [8] was 0.665 (inactive); in [12], 0.972 (inactive); in assay [13], 1.19 (inactive); in assay [14], 1.18 (inactive); in [16], -0.456 (inactive).
`[N-]=[N+]=NCc1ccccc1C[C@]1(C(=O)N2CCCCC2)N=C(c2ccc(OCCCO)cc2)O[C@H]1c1ccccc1N=[N+]=[N-]`: the composite z-score in assay [1] worked out at 0.643; in assay [2], 0.133; in assay [3] it was 0.158; in assay [4], 0.816; in assay [5], 1.3; in [6], 1.57. For the same compound, the composite z-score in assay [7] was 1.1; in assay [9], 0.637; in [10], -0.233; in assay [11], 1.57; in assay [15], 3.09; in [17] it was 0.202. Further, the composite z-score in [18] is -0.112; in assay [19] it was 1.07; in assay [20] it was 0.262. For the same compound, the z-score in assay [8] is -1.99 (inactive); in assay [12] it was -0.912 (inactive); in assay [13] it was -0.371 (inactive); in assay [14], 6.08 (inactive); in assay [16], -0.442 (inactive).
Regarding `O=C1O[C@H](c2ccccc2)[C@H](c2ccccc2)N2[C@H]1[C@@H](C(=O)N1CCCCCCC1)[C@]1(C(=O)Nc3ccc(C#CC4=CCCCC4)cc31)[C@H]2c1ccc(OCCO)cc1`, the composite z-score in assay [1] is 3.55; in assay [2], 2.01; in assay [3], 0.917; in [4] it was 0.965; in assay [5], 1.6; in [6] it was 2.38. Moreover, the composite z-score in assay [7] amounted to 1.3; in assay [9], 3.36; in assay [10], 3.42; in assay [11] it was 1.53; in [15], 3.7; in [17], 1.72. The composite z-score in [18] was 1.72; in assay [19], 1.02; in assay [20] it was 1.07. The z-score in [8] is 0.677 (inactive); in assay [12], 0.42 (inactive); in assay [13], -2.08 (inactive); in assay [14] it was 2.79 (inactive); in [16], 2.64 (inactive).
With `COc1ccc(/C=C/C=O)cc1`, the composite z-score in assay [1] was -0.0583; in assay [2] it was 0.144; in assay [3], -0.0982; in assay [4], 0.19; in assay [5], 0.173; in [6], -0.802. Besides, the composite z-score in [7] was -0.562; in [9], 0.0803; in assay [10], 0.0975; in assay [11], 0.722; in assay [15] it was -0.714; in assay [17], -0.15. The composite z-score in assay [18] is 0.775; in assay [19], 0.271; in assay [20], -0.045. Further, the z-score in assay [8] was 0.599 (inactive); in assay [12], 1.17 (inactive); in assay [13], -7.83 (inactive); in assay [14], 1.01 (inactive); in assay [16], 0.0062 (inactive).
Turning to `COC(=O)[C@@]1(Cc2ccc(F)cc2)[C@H]2c3cc(C(=O)N(C)C)n(Cc4ccccc4)c3C[C@H]2CN1C(=O)c1ccccc1`, the composite z-score in assay [1] is -0.0364; in assay [2], -0.267; in assay [3], 0.0103; in [4], 0.314; in [5], 1.58; in [6] it was 1.32. The composite z-score came out at 0.337 in [7]; 1.35 in assay [9]; 2.22 in assay [10]; 0.964 in [11]; 1.73 in assay [15]; 0.318 in [17]. The composite z-score in assay [18] was -0.004; in assay [19] it was 1.14; in assay [20], 0.0709. Moreover, the z-score in [8] was 0.403 (inactive); in assay [12], 0.428 (inactive); in assay [13] it was 1.49 (inactive); in assay [14], 3.85 (inactive); in [16], -0.466 (inactive).

The record behind these values is PubChem BioAssay.
